# Assay results reported in the supplement of paper PMC7335073.
# Whole data set: some 4,100 sequences, median “relative CpG methylation activity (normalised to average over all NNNCGNNN flanks)” near 0.87, cut for the highest 2% near 2.4. The full list was thinned out, with the highest values kept by preference.
# Molecular target: DNMT3A catalytic domain (mouse) (UniProt O88508)
# Assay: relative CpG methylation activity (normalised to average over all NNNCGNNN flanks) (relative (1 = mean)); higher = more methylation of the central CpG
# Conditions: system: in vitro, murine catalytic domain; CpG state: hemimethylated substrate pool; residues: 608-908
# Method: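 Deep enzymology: a pool of dsDNA substrates with a central CpG flanked by 10 random nucleotides on each side was methylated by the murine DNMT3A or DNMT3B catalytic domain (0.8 mM SAM, 37 °C, 60 min). Methylation was then read out by hairpin ligation, bisulfite conversion and NGS. Values are the average methylation of each NNNCGNNN context (±3 flanks; the outer flanks are random and averaged over), normalised to the overall mean, so 1 = average activity.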
row,Sequence,relative CpG methylation activity
1,GTACGACC,2.03
2,CCACGCCG,1.71
3,ACACGCTA,1.76
4,ATCCGCTG,1.62
5,TGTCGGTC,0.542
6,GGTCGTAT,0.455
7,ATACGGTC,2.39
8,AGACGTCA,1.03
9,GTCCGTCA,2.41
10,ATCCGCGT,1.34
11,TACCGTTT,0.414
12,TCACGCTG,1.32
13,TGCCGCGC,0.766
14,CTACGTAA,2.4
15,CGACGTTG,0.323
16,TTACGTAA,2.54
17,ACCCGCCC,2.24
18,GGACGAGA,0.605
19,TTCCGTCG,2.09
20,AGCCGATT,0.672

row,Sequence,relative CpG methylation activity
1,ACACGTCC,2.46
2,CTACGATT,1.89
3,GGACGGGC,0.536
4,TTACGCCC,2.64
5,GTACGCTA,1.98
6,CCTCGCAA,1.31
7,CGACGCGT,0.316
8,ATCCGGAT,1.34
9,AACCGACT,0.927
10,CGCCGACA,0.962
11,ATCCGCGA,1.03
12,TCTCGTGT,0.225
13,ATACGGTG,0.775
14,GTACGCCG,1.9
15,ATACGCCA,2.6
16,ATACGCTA,2.15
17,GTGCGCTT,2.47
18,ATCCGCCA,2.4
19,GATCGAGC,0.679
20,TTGCGTCT,1.67

row,Sequence,relative CpG methylation activity
1,ATCCGCCT,2.5
2,CAACGCCC,1.52
3,GGACGTTG,0.114
4,GTTCGGTT,0.726
5,TCCCGCAT,0.92
6,TTCCGCCA,2.2
7,CTCCGCCC,2.44
8,TTGCGTAT,1.47
9,TTACGTCT,2.14
10,CTACGAGT,1.7
11,TTACGCCA,2.33
12,ACCCGCCG,1.76
13,CGGCGTAC,0.625
14,TCACGTCA,2.03
15,CTACGATG,1.2
16,GCACGATT,1.02
17,GCACGCCC,2.31
18,GTACGTCT,2.06
